Measurements reported in article PMC4336329 (PLoS ONE, 2015).
The whole screen tested about 310,000 compounds, of which about 14,000 (4.5%) showed an effect of 50% or more. Effects have a minus sign here. Shown is part of a subset that was picked to be rich in strong results.

Target: human ether-à-go-go-related gene (hERG) potassium channel (human, UniProt Q12809)
Test: primary screen, population patch clamp on CHO cells stably expressing hERG; higher = less effect of the substance
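Further: peak tail current of the secondary pulse compared with the same well before compound.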

Sequence of human ether-à-go-go-related gene (hERG) potassium channel (Q12809 whole entry, looked up): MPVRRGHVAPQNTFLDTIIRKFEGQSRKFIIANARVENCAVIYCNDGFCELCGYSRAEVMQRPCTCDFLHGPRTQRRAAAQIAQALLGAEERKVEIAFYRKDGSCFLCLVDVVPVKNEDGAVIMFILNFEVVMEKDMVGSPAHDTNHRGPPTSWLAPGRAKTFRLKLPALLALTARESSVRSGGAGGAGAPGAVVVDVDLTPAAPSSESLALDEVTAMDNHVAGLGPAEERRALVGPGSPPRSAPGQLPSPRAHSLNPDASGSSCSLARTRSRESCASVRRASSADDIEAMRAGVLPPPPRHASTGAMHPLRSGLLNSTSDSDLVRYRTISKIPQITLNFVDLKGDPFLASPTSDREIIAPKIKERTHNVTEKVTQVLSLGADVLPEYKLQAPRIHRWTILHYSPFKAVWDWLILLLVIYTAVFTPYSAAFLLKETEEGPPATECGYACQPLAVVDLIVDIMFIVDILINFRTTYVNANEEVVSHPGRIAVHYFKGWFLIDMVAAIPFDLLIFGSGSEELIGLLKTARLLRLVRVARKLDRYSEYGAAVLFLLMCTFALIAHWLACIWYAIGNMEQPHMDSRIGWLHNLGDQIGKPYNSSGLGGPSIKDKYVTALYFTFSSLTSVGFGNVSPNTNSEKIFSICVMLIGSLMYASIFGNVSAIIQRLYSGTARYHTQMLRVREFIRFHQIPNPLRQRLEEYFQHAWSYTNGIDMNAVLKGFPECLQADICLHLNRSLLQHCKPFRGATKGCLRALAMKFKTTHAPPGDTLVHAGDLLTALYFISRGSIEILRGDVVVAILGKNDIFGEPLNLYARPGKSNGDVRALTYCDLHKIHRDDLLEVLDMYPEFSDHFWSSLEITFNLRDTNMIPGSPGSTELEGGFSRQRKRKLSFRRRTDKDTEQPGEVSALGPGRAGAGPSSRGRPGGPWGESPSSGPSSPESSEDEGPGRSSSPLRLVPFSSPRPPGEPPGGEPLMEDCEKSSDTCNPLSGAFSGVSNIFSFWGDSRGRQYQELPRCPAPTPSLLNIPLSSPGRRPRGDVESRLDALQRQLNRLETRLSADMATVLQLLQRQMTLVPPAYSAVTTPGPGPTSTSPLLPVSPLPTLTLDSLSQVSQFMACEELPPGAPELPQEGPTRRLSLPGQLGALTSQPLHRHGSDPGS

SMILES	hERG current change (%, negative = inhibition) at 10uM [%]
CCO[C@@H]1OC(C(=O)Nc2ccccc2)=C[C@H](c2coc3ccccc3c2=O)[C@H]1CCCO	-50.9
O=C(NCc1ccccn1)c1ccc(Cl)c(S(=O)(=O)N2CCOCC2)c1	-4.89
CCOc1ccccc1N1CCN(C(=O)CC(C)(C)C)CC1	0.665
CCN1CCN(c2ccc(S(=O)(=O)N3CCOCC3)cc2NC(=O)/C=C/c2ccc(OC)cc2OC)CC1	-17.2
CCNC(=S)N1CCC(NC(=O)c2ccco2)CC1	6.16
CN(Cc1nc2ccccc2c(=O)[nH]1)C(=O)c1ccccc1OCc1ccc(Cl)cc1	-58.2
CC1(C)C/C(=N\NC(=S)Nc2ccccc2F)c2cc(O)ccc2O1	-18.8
COc1ccc(-c2nc3ccccc3c(=O)n2CCCn2ccnc2)cc1	-49
Cn1c(SCC(=O)OC2CCCCC2)nnc1-c1ccc2c(c1)OCO2	-19.7
COc1ccc(CN2CCCC(C(=O)N3CCCCC3)C2)c(OC)c1.O=C(O)C(=O)O (centres unmarked)	-26.7
CCOC(=O)N1CCC(N2Cc3cccc(C(=O)Nc4ccc(CC)cc4)c3C2=O)CC1	-42.6
C/C(=N\NC(=O)c1ccccc1O)C1C(=O)c2ccccc2C1=O	-0.25
Cc1cccn2c(=O)c(/C=C(\C#N)C(=O)NCc3ccco3)c(N3CCCCC3)nc12	-37.8
CCOc1ccc(S(=O)(=O)N2CCOCC2)cc1NC(=O)CSC(=S)N1CCCC1	-63
Cc1ccc(C(=O)N/C(=C\c2ccco2)C(=O)NCCN2CCCCC2)cc1C	-60.1
CCCn1c2ccc(C)cc2c2nnc(SCCN3CCOCC3)nc21	-32.5
CCSc1nnc(COc2ccccc2)n1CC	6.43
CCN1CCN(C(=O)Cn2ncc3c2-c2ccccc2OC3)CC1	-10.1
COc1ccc(S(=O)(=O)N2CCCC(C(=O)N3CCN(C)CC3)C2)cc1Cl (centres unmarked)	-12.4
CN(C)CC(NC(=O)c1cccc(S(=O)(=O)Nc2ccc3c(c2)OCO3)c1)c1ccccc1 (centres unmarked)	-14.8
Cc1nn(-c2cc(N3CCOCC3)ccc2[N+](=O)[O-])c(=O)c2ccccc12	-4.66
CC(NC(=O)CCCn1cc([N+](=O)[O-])cn1)c1ccccc1 (centres unmarked)	-3.6
O=C(CN(Cc1ccc(F)cc1)C(=O)CCC(=O)Nc1nccs1)NCc1ccc(F)cc1	-50.5
COc1ccc(CC(=O)Nc2ccc(-c3csc(C)n3)cc2)cc1	7.89

SMILES	hERG current change (%, negative = inhibition) at 10uM [%]
Cc1ccc(C(=O)NC(C)CCc2ccccc2)cc1[N+](=O)[O-] (centres unmarked)	-13.9
CCOc1ccccc1NC(=O)CN1CCC(NC(=O)c2ccccc2C)CC1	-59.4
Cc1ccc2oc(=O)cc(CN3CCCCC3)c2c1	15.9
CC(C)(C)c1ccc(S(=O)(=O)Nc2ccc(C(=O)N3CCCC3)cc2)cc1	-61.9
Cc1ccc(-n2c(C)c(C)c3c(NCCN(C)C)ncnc32)cc1	-36.3
CCN(CC)c1ccc(CNc2nnnn2C)cc1	19.3
N#CC1(NC(=O)CN2C(=O)NC3(CCCCCC3)C2=O)CCCCC1	-0.951
COc1ccc(NC(=O)CNS(=O)(=O)c2ccccc2)cc1Cl	4.28
O=c1c2ccccc2nc(SCc2ccccc2)n1CC1CCCO1 (centres unmarked)	-6.67
CCCCOc1ccc(C(=O)NCC(=O)NC2CCN(Cc3ccccc3)CC2)cc1	-25.6
Clc1ccc(-c2nnc3sc(Cc4cccs4)nn23)cc1	4.77
O=C(Nc1ccc(S(=O)(=O)N2CCCCCC2)cc1)c1ccc(Br)o1	-14.5
Cc1cccc(N2CCN(Cc3nc(-c4ccc(F)cc4F)oc3C)CC2)n1	-41.3
O=C1CCN(Cc2ccc(O)cc2)CCN1[C@H](CO)Cc1ccccc1	2.51
Cc1ccc(OCc2nc3ccccc3[nH]2)cc1	-9.02
CC(C)(C)N1CC(C(=O)Nc2ccc(C#N)cc2)CC1=O (centres unmarked)	11.6
CC(C)CCN1CCN(Cc2nc(-c3ccccc3)cs2)CC1CCO (centres unmarked)	-62.7
Fc1cccc(Cc2noc(CN3CCOCC3)n2)c1	11.4
O=C1CSc2ccc(C(=O)Nc3cccc(S(=O)(=O)Nc4ccc(Br)cc4)c3)cc2N1	15
CSCCC(NC(=O)c1cc(S(=O)(=O)N2CCOCC2)ccc1F)c1nc2ccccc2[nH]1 (centres unmarked)	-5.27
CN(C)CCCOc1cccc(Oc2ccccc2)c1.O=C(O)C(=O)O	-34.5
Cn1c(SCC(=O)N/N=C/C=C/c2ccccc2[N+](=O)[O-])nc2ccccc21	-1.36
Cc1ccc2c(c1)N(CCCC(=O)NCCC1=CCCCC1)C(=O)CO2	-9.81
